# Source: article PMC4336329 (PLoS ONE, 2015)
# Screen size: about 310,000 compounds; about 14,000 (4.5%) showed an effect of 50% or more. Effects have a minus sign here. The full list was thinned out, with strong results kept by preference.
# Target: human ether-à-go-go-related gene (hERG) potassium channel (human, UniProt Q12809)
# Assay: primary screen, population patch clamp on CHO cells stably expressing hERG; higher = less effect of the substance
# 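Further: peak tail current of the secondary pulse compared with the same well before compound.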
# Chain of human ether-à-go-go-related gene (hERG) potassium channel (Q12809 whole entry, looked up): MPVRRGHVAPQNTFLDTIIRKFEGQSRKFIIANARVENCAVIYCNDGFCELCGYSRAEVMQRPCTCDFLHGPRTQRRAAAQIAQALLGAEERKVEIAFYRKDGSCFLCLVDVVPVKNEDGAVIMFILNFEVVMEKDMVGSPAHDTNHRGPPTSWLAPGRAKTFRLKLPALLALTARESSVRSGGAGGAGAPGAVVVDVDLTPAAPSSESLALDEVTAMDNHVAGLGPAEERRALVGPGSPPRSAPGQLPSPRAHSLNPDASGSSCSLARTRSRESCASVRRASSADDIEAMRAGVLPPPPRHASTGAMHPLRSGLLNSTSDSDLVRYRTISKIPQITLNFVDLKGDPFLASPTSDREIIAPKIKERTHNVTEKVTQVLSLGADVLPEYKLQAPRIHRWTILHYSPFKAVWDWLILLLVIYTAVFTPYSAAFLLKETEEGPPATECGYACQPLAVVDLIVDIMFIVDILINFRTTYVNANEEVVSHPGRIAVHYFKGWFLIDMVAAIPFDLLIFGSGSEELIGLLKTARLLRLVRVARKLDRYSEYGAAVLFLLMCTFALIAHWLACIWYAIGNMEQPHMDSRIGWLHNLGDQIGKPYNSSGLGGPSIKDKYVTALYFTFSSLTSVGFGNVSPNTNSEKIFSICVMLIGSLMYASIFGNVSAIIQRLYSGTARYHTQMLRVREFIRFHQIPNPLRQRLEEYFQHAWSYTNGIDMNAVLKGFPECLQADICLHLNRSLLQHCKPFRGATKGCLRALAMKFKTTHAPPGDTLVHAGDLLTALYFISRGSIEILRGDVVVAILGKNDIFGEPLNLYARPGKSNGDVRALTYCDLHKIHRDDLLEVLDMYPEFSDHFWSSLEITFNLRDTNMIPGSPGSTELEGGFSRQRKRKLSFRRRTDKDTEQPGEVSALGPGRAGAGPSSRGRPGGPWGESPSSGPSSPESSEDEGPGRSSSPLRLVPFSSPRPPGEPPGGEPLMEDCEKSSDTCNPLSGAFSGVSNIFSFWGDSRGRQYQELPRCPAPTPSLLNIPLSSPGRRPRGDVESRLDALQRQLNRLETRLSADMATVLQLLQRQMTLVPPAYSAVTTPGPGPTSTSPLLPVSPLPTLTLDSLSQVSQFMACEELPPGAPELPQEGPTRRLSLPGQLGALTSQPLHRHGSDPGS
row,SMILES,"hERG current change (%, negative = inhibition) at 10uM [%]"
1,CCOC(=O)N1CCN(C(=O)C2COc3ccccc3O2)CC1 (stereo not drawn),-2.28
2,Cc1cc(C)c(C#N)c(Nc2cccc(Br)c2)n1,12.5
3,COc1c(C)cc(C(=O)C2CCCN(Cc3cccc4nccnc34)C2)cc1C (stereo not drawn),-64.5
4,c1ccc(CN2CCN(Cc3c[nH]c4ccccc34)CC2)cc1,-30.2
5,O=C1/C(=C/c2cccnc2)CC/C1=C\c1cccnc1,-24.5
6,Cc1ccc(NC(=O)c2ccc(C)c(S(=O)(=O)N3CCOCC3)c2)nc1,-6.9
7,COc1ccc2cc(C(=O)C3CCCN(C4CCOCC4)C3)ccc2c1 (stereo not drawn),-63.5
8,CC1CCC2C(=O)N(c3ccc(NC4CCN(Cc5ccccc5)CC4)c([N+](=O)[O-])c3)C(=O)C2C1 (stereo not drawn),-41.2
9,O=C(O)C(=O)O.O=S(=O)(c1ccc(Cl)cc1)N1CCC(N2CCOCC2)CC1,-11.5
10,Cc1cc(Br)ccc1NC(=O)CN(C)C(=O)C1CSC2(C)CCC(=O)N12 (stereo not drawn),11.5
11,Cc1ccccc1-c1nnc(CN2CCC(C)CC2)o1.Cl,-6.6
12,C#CCOCCOCCOCCNc1nc(N2CCN(C(=O)CCCCCCCCCCNC(=O)[C@@H](CCC(=O)O)n3cc(CCCCCN)nn3)CC2)nc(N2CCN(C(=O)CCCCCCCCCCNC(=O)[C@H](CO)n3cc(CCCSC)nn3)CC2)n1,11.9
13,O=[N+]([O-])c1ccc(CN2CCN(c3ccccc3)CC2)o1,9.7
14,CCOc1ccccc1N(C)S(=O)(=O)c1ccc2c(c1)CC(C)N2C(=O)C1CC1 (stereo not drawn),9.49
15,O=c1c2c3c(sc2n(CCN2CCCC2)c(=O)n1Cc1ccccc1)CCCCC3,-34.7
16,CC(C)CCN(Cc1ccco1)S(=O)(=O)c1csc(C(N)=O)c1,-14.9
17,Fc1ccccc1CN1CCN(c2ncccn2)CC1,5.66
18,C=CCn1c(SCC(=O)NC(=O)c2cccc([N+](=O)[O-])c2)nnc1-c1ccccc1F,-15.5
19,CCOC(=O)C1CCN(C2=NC(=O)/C(=C/c3ccc(Cl)cc3)S2)CC1,-64.8
20,CCOC(=O)Cn1c(=O)n(Cc2ccco2)c(=O)c2ccc(C(=O)NCCc3ccccc3)cc21,-53.2
21,O=C(Nc1ccccn1)c1cccc(S(=O)(=O)N2CCCC2)c1,9.44
22,O=[N+]([O-])c1ccc(N2CCN(S(=O)(=O)c3cnc[nH]3)CC2)cc1,-59.8
23,OCCC1CN(Cc2cccn2-c2ccccn2)CCN1C1CCCCC1 (stereo not drawn),-57.1
24,O=C(Nc1cccnc1)c1ccc([N+](=O)[O-])s1,-20.1

row,SMILES,"hERG current change (%, negative = inhibition) at 10uM [%]"
1,COc1ccc(/C=C(\NC(=O)c2ccccc2)C(=O)N2CCN(C)CC2)cc1OC,20
2,Brc1ccc(CN2CCN(c3ccccc3)CC2)o1,13.8
3,Cc1ccc(S(=O)(=O)N(C)C)cc1NC(=O)COC(=O)CSc1ccccc1,-21.3
4,CCOc1ccc(/C=N/NC(=O)C2CC2)c(OCC)c1,2.21
5,CCn1c(COc2ccccc2C)nc2ccccc21,4.07
6,CC1CCC(C(C)C)C(OC(=O)C[n+]2cc(-c3ccc(Cl)cc3)n3c2CCC3)C1.[Cl-] (stereo not drawn),-77.1
7,O=C(COc1ccc(/C=N/NC(=O)c2cc3ccccc3o2)cc1Cl)Nc1ccccc1,6.96
8,CCCCCN(C(=O)COC(=O)COc1c(C)cc(C)cc1C)c1c(N)n(CCCC)c(=O)[nH]c1=O,-14.4
9,Cc1ccc2nc(C)c3c(c2c1)SCC3,-27.4
10,CCCN1CCN(c2nc(-c3cccs3)nc3ccccc23)CC1,-68.6
11,O=C(CSc1nc2c(c(C(F)(F)F)n1)CCc1ccccc1-2)NCc1ccccc1,6.56
12,COc1ccc(NC(=S)N2CCN(C(=O)c3ccco3)CC2)cc1OC,14.6
13,COc1ccc(-c2cc3nc(C)c(CCC(=O)NC(C)CCc4ccco4)c(C)n3n2)c(OC)c1 (stereo not drawn),-62
14,COc1ccc(NC(=O)Nc2ccc3nccnc3c2)cc1,2.71
15,Cc1cccc(-c2nc(CSCC(=O)NCCCN3CCOCC3)c(C)o2)c1,-11.3
16,COc1ccc(NC(=O)c2cn3c(nc4ccccc43)c(C#N)c2C)cc1,3.29
17,C=CCNC(=O)C1CC(=O)N(c2ccc(Br)cc2)C1 (stereo not drawn),-7.08
18,O=C(OCc1ccccc1F)c1ccc2c(c1)-c1ccccc1C2=O,16.4
19,CS(=O)(=O)c1cccc(C(=O)NCc2ccc(F)cc2)c1,0.5
20,Cc1cc(OCC(=O)OCC(=O)Nc2cc(C(F)(F)F)ccc2N2CCOCC2)ccc1Cl,11.1
21,Cc1nnc2ccc(N3CCCC3)nn12,6.22
22,CCOc1cccc(C(=O)NC(=S)Nc2cccc(C)c2)c1,6.87
23,CCCCN(CCCC)CCNC(=O)CN1C(=O)COc2ccc(S(=O)(=O)N3CCOCC3)cc21,-42.3
24,CCN1CCN(C(=O)c2ccc3c(c2)N(Cc2ccc(F)cc2)C(=O)c2ccccc2S3=O)CC1 (stereo not drawn),-9.09
